Laboratory results published in PubChem BioAssay (NCI).
About 79,000 compounds went through this panel and 15% of them were active in at least one assay; those are over-represented in the sample as a whole. No stated cut-off is given here; in the data, active means growth inhibition above about 70%; inactive means the rest.

Experiments:
[1] = NCI Yeast Anticancer Drug Screen. Data for the rad50 strain (AID 155);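 further: 0% = growth of vehicle-only cultures of the same strain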; settings: S. cerevisiae rad50 strain growth inhibition; at 50.0 µM; active compounds read high
How it was run: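 Readout: growth inhibition relative to vehicle-treated cultures. Compound exposure was carried out in a genetically defined yeast strain deficient in DNA damage repair.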

[2] = NCI Yeast Anticancer Drug Screen. Data for the mec2-1 strain (AID 157); settings: S. cerevisiae mec2-1 strain, at 50.0 µM, active compounds read high
How it was run: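 Vehicle-treated cultures served as reference for growth inhibition of compound-exposed mec2-1 yeast.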

[3] = NCI Yeast Anticancer Drug Screen. Data for the sgs1 mgt1 strain (AID 161);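 further: 0% = growth of cultures given vehicle only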; settings: S. cerevisiae sgs1 mgt1 strain, at 50.0 µM, active compounds read high
How it was run: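 Mutant yeast exposed to compound; growth scored against vehicle-only wells.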

[4] = NCI Yeast Anticancer Drug Screen. Data for the cln2 rad14 strain (AID 165);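 further: 0% = growth equal to vehicle treated cultures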; settings: S. cerevisiae cln2 rad14 strain, at 50.0 µM, active compounds read high
How it was run: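 Each compound was tested on cln2 rad14 yeast. Inhibition of growth was calculated against vehicle-exposed controls.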

[5] = NCI Yeast Anticancer Drug Screen. Data for the bub3 strain (AID 167); settings: S. cerevisiae bub3 mutant strain, at 50.0 µM, active compounds read high
How it was run: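 Readout: yeast growth inhibition, expressed relative to vehicle-only wells. The test organism is a mutant strain from a panel with lesions in DNA repair or checkpoint genes.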

[6] = NCI Yeast Anticancer Drug Screen. Data for the mlh1 rad18 strain (AID 175); settings: S. cerevisiae mlh1 rad18 strain growth inhibition; at 50.0 µM; active compounds read high
How it was run: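 Vehicle-treated cultures served as the reference for growth inhibition in a yeast strain carrying DNA damage repair alterations exposed to each compound.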

Measured: growth inhibition

Cc1cc(N(CCC#N)CCC#N)ccc1/C=C(\NC(=O)/C=C/c1ccccc1)C(=O)N=[N+]=[N-]
inactive: [1] -30.4% | [2] -31.9% | [3] -44.9% | [4] -19.4% | [5] -21.1% | [6] -7.2%

CN1CCCC2C3=CC=C4CC(O)CCC4(C)C3CCC21C (centres undefined)
inactive: [1] 60.4% | [2] 21.5% | [3] 34.9% | [4] 14.5% | [5] 23.9% | [6] 35.5%

Cc1cc(C(=O)O)c(C#N)c(=O)n1C
inactive: [1] -1.55% | [2] 5.3% | [3] -12.6% | [4] -13.6% | [5] -12% | [6] 8.55%

N[C@@H]1c2c(csc2Br)C(=O)[C@@H]1O
inactive: [1] -5.25% | [2] -6.55% | [3] 13.3% | [4] -6.8% | [5] 0.8% | [6] -14.6%

COc1ccc(Cl)cc1NC(=O)c1cccc([N+](=O)[O-])c1
inactive: [1] -2.45% | [2] 0.7% | [3] 12.9% | [4] -13.9% | [5] 16.9% | [6] -1.25%

CCOC(=O)N1Cc2cc3ccccc3nc2C1CC(=O)O (centres undefined)
inactive: [1] -14.8% | [2] 11.9% | [3] -3.6% | [4] -28.1% | [5] -1.65% | [6] -24.8%

O=C(Nc1ccccc1)c1ccc(I)cc1
inactive: [1] 7.05% | [2] -31.7% | [3] 8.3% | [4] -7.35% | [5] 3.95% | [6] -25.3%

CCC(=O)NCCCCC1CCCC[N+]1(C)C (centres undefined)
inactive: [1] -0.65% | [2] -11.9% | [3] 7.45% | [4] -14.4% | [5] -2% | [6] -15.8%

Nc1c([N+](=O)[O-])cc(F)cc1C(F)(F)F
inactive: [1] -5.5% | [2] -17.6% | [3] 3.6% | [4] -14.9% | [5] 5.4% | [6] 6.7%

Cc1ccc(C(=O)NO)cc1
inactive: [1] 28.8% | [2] -5.6% | [3] 7.65% | [4] -4.65% | [5] 13.8% | [6] 17.5%

O=C(c1ccccc1)c1oc(CO)cc(=O)c1O
inactive: [1] -1% | [2] -12% | [3] -4.35% | [4] -48.1% | [5] -3.9% | [6] -16.1%

Cc1ccc(OCC(=O)O)cc1C
inactive: [1] -5.75% | [2] -24.2% | [3] -14.7% | [4] 0.25% | [5] -11.8% | [6] -11.2%

Cc1ccc(S(=O)(=O)NN=C2CCCCC2)cc1
inactive: [1] -3.45% | [2] -11.4% | [3] -1.3% | [4] -19.4% | [5] -14.5% | [6] -11.8%

N#C/C(=C\NC(=S)NCc1ccccc1)c1nc2ccccc2s1
inactive: [1] 54.1% | [2] 32.4% | [3] 53.5% | [4] 43.3% | [5] 30.5% | [6] 61.5%

COc1ccc(Cc2coc3ccccc3c2=O)cc1
inactive: [1] 13.1% | [2] 7.35% | [3] 13.7% | [4] 4.85% | [5] 25.2% | [6] 9.4%

Cn1c(=O)c2snnc2n(C)c1=O
inactive: [1] -2.75% | [2] -2.65% | [3] -2.65% | [4] -9.5% | [5] 2.9% | [6] -16.6%

CC(=O)O[C@H]1CCN2C(=O)C=CC(OCc3ccccc3)C12 (some centres undefined)
inactive: [1] 3.8% | [2] -15.3% | [3] 11.1% | [4] 13.2% | [5] -5.95% | [6] 3.6%

O/N=C1/CCSc2ccccc21
inactive: [1] 21% | [2] -8.9% | [3] 17.1% | [4] 16.2% | [5] 28.4% | [6] 8.25%

Cc1ccc(NC(=O)CSc2nnc(Cc3ccccc3)o2)c(C)c1
inactive: [1] -26.8% | [2] -63.2% | [3] -57.8% | [4] -22.8% | [5] -3.3% | [6] -54.9%
